Measurements: the supplement of paper PMC12808144

What was measured:
Mel-DCC-11 = test: cell viability relative to DMSO control (fraction of DMSO control); higher = less cytotoxic, active = 0.5 or less; conditions: 1 µM; 120 h
Summary of the method: (§1)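 Luminescence from ATPlite 1step was read after 120 h in 384-well plates carrying 315 approved anti-cancer drugs (TargetMol), acoustically pre-spotted to give 1 µM in duplicate. Cells were seeded in 40 µl per well: 2500/well NHEM-hTERT immortalized melanocytes and 1500/well patient-derived Mel-DCC-11 and Mel-DCC-11-R, its resistant subline, which was assayed alone and with 8 µM of its selecting drug. Viability was normalised to vehicle-treated controls and averaged across duplicate wells.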

NHEM-hTERT = test: as above; conditions: 1 µM; 120 h
Summary of the method: as §1

Mel-DCC-11-R = test: cell viability relative to DMSO control (fraction of DMSO control); higher = less cytotoxic, active = 0.8 or less; conditions: 1 µM, 120 h
Summary of the method: as §1

Measured: cell viability

Cc1ccc(Nc2nccc(N(C)c3ccc4c(C)n(C)nc4c3)n2)cc1S(N)(=O)=O [Pazopanib]
inactive: Mel-DCC-11 1.68 | NHEM-hTERT 0.893 | Mel-DCC-11-R; vemurafenib co-treatment 0 µM 1.07 | Mel-DCC-11-R; vemurafenib co-treatment 8 µM 1.13

O=C(NC(Cc1cc(=O)[nH]c2ccccc12)C(=O)O)c1ccc(Cl)cc1 (stereo unspecified) [Rebamipide]
inactive: Mel-DCC-11 1.15 | NHEM-hTERT 1 | Mel-DCC-11-R; vemurafenib co-treatment 0 µM 0.995 | Mel-DCC-11-R; vemurafenib co-treatment 8 µM 1.24

CCC1=C[C@@H]2CN(C1)Cc1c([nH]c3ccccc13)[C@@](C(=O)OC)(c1cc3c(cc1OC)N(C)[C@H]1[C@@](O)(C(=O)OC)[C@H](OC(C)=O)[C@]4(CC)C=CCN5CC[C@]31[C@@H]54)C2.O=C(O)[C@H](O)[C@@H](O)C(=O)O.O=C(O)[C@H](O)[C@@H](O)C(=O)O [Vinorelbine Tartrate]
inactive: Mel-DCC-11 0.78 | NHEM-hTERT 0.644 | Mel-DCC-11-R; vemurafenib co-treatment 0 µM 1.04
active: Mel-DCC-11-R; vemurafenib co-treatment 8 µM 0.703

Nc1c2ccccc2nc2ccccc12 [Aminacrine]
inactive: Mel-DCC-11 1.43 | NHEM-hTERT 0.915 | Mel-DCC-11-R; vemurafenib co-treatment 0 µM 1.26 | Mel-DCC-11-R; vemurafenib co-treatment 8 µM 1.2

NC(=O)c1ncn([C@@H]2O[C@H](CO)[C@@H](O)[C@H]2O)c1N [AICAR (Acadesine)]
inactive: Mel-DCC-11 1.34 | NHEM-hTERT 1.06 | Mel-DCC-11-R; vemurafenib co-treatment 0 µM 1.12 | Mel-DCC-11-R; vemurafenib co-treatment 8 µM 1.21

CC(O)(P(=O)(O)O)P(=O)(O)O [Etidronate]
inactive: Mel-DCC-11 0.821 | NHEM-hTERT 1.15 | Mel-DCC-11-R; vemurafenib co-treatment 0 µM 1.12 | Mel-DCC-11-R; vemurafenib co-treatment 8 µM 0.981

CNC(=O)c1cc(Oc2ccc(NC(=O)Nc3ccc(Cl)c(C(F)(F)F)c3)cc2)ccn1.Cc1ccc(S(=O)(=O)O)cc1 [Sorafenib tosylate]
inactive: Mel-DCC-11 1.35 | NHEM-hTERT 0.904 | Mel-DCC-11-R; vemurafenib co-treatment 0 µM 1.02 | Mel-DCC-11-R; vemurafenib co-treatment 8 µM 1.1

CC[C@@]1(O)C(=O)OCc2c1cc1n(c2=O)Cc2cc3c(CN(C)C)c(O)ccc3nc2-1.Cl [Topotecan hydrochloride]
inactive: NHEM-hTERT 0.768
active: Mel-DCC-11 0.346 | Mel-DCC-11-R; vemurafenib co-treatment 0 µM 0.645 | Mel-DCC-11-R; vemurafenib co-treatment 8 µM 0.339

C[C@H]1O[C@@H](n2cc(F)c(=O)[nH]c2=O)[C@H](O)[C@@H]1O [Doxifluridine]
inactive: Mel-DCC-11 1.31 | NHEM-hTERT 0.863 | Mel-DCC-11-R; vemurafenib co-treatment 0 µM 1.08 | Mel-DCC-11-R; vemurafenib co-treatment 8 µM 1.21

C[C@@H]1C[C@H]2[C@@H]3CCC4=CC(=O)C=C[C@]4(C)[C@@]3(F)[C@@H](O)C[C@]2(C)[C@@]1(O)C(=O)COP(=O)([O-])[O-].[Na+].[Na+] [Dexamethasone Sodium Phosphate]
inactive: Mel-DCC-11 1.45 | NHEM-hTERT 1.2 | Mel-DCC-11-R; vemurafenib co-treatment 0 µM 1.16 | Mel-DCC-11-R; vemurafenib co-treatment 8 µM 0.927

C#Cc1cccc(Nc2ncnc3cc4c(cc23)OCCOCCOCCO4)c1 [Icotinib]
inactive: Mel-DCC-11 1.1 | NHEM-hTERT 1.18 | Mel-DCC-11-R; vemurafenib co-treatment 0 µM 1.1 | Mel-DCC-11-R; vemurafenib co-treatment 8 µM 0.849

Cl.NNc1nncc2ccccc12 [Hydralazine hydrochloride]
inactive: Mel-DCC-11 1.17 | NHEM-hTERT 1.12 | Mel-DCC-11-R; vemurafenib co-treatment 0 µM 1.03 | Mel-DCC-11-R; vemurafenib co-treatment 8 µM 1.19

CN1CCN(c2ccc3nc(-c4c(N)c5c(F)cccc5[nH]c4=O)[nH]c3c2)CC1 [Dovitinib]
inactive: Mel-DCC-11 1.11 | NHEM-hTERT 0.972 | Mel-DCC-11-R; vemurafenib co-treatment 0 µM 1.05 | Mel-DCC-11-R; vemurafenib co-treatment 8 µM 1.08

COc1cc2c(cc1O)CC[C@@H]1[C@@H]2CC[C@]2(C)[C@@H](O)CC[C@@H]12 [2-Methoxyestradiol]
inactive: Mel-DCC-11 0.961 | NHEM-hTERT 0.87 | Mel-DCC-11-R; vemurafenib co-treatment 0 µM 1.29 | Mel-DCC-11-R; vemurafenib co-treatment 8 µM 0.985

CN(C)CCCN1c2ccccc2Sc2ccc(Cl)cc21.Cl [Chlorpromazine hydrochloride]
inactive: Mel-DCC-11 1.33 | NHEM-hTERT 1.06 | Mel-DCC-11-R; vemurafenib co-treatment 0 µM 1.06 | Mel-DCC-11-R; vemurafenib co-treatment 8 µM 1.11

COC(=O)Nc1nc2ccc(C(=O)c3cccs3)cc2[nH]1 [Nocodazole]
active: Mel-DCC-11-R; vemurafenib co-treatment 8 µM 0.518
inactive: Mel-DCC-11 0.998 | NHEM-hTERT 0.63 | Mel-DCC-11-R; vemurafenib co-treatment 0 µM 0.823

CCCCCCNC(=O)n1cc(F)c(=O)[nH]c1=O [Carmofur]
inactive: Mel-DCC-11 1.58 | NHEM-hTERT 1.17 | Mel-DCC-11-R; vemurafenib co-treatment 0 µM 1.12 | Mel-DCC-11-R; vemurafenib co-treatment 8 µM 1.06

CN(C)CCOc1ccc(/C(=C(/CCCl)c2ccccc2)c2ccccc2)cc1.O=C(O)CC(O)(CC(=O)O)C(=O)O [Toremifene citrate]
inactive: Mel-DCC-11 1.61 | NHEM-hTERT 0.992 | Mel-DCC-11-R; vemurafenib co-treatment 0 µM 0.981 | Mel-DCC-11-R; vemurafenib co-treatment 8 µM 1.19

COc1ccc(-c2cc(=S)ss2)cc1 [Anethole trithione]
inactive: Mel-DCC-11 1.28 | NHEM-hTERT 1.05 | Mel-DCC-11-R; vemurafenib co-treatment 0 µM 1.04 | Mel-DCC-11-R; vemurafenib co-treatment 8 µM 1.13

CC1(C)CCC(C)(C)c2cc(NC(=O)c3ccc(C(=O)O)cc3)ccc21 [Tamibarotene]
inactive: Mel-DCC-11 1.17 | NHEM-hTERT 1.09 | Mel-DCC-11-R; vemurafenib co-treatment 0 µM 0.958 | Mel-DCC-11-R; vemurafenib co-treatment 8 µM 1.21

CC(C)CN(C[C@@H](O)[C@H](Cc1ccccc1)NC(=O)O[C@H]1CCOC1)S(=O)(=O)c1ccc(N)cc1 [Amprenavir]
inactive: Mel-DCC-11 0.769 | NHEM-hTERT 0.952 | Mel-DCC-11-R; vemurafenib co-treatment 0 µM 0.854 | Mel-DCC-11-R; vemurafenib co-treatment 8 µM 0.833

C[C@@H]1O[C@@H](OC[C@H]2O[C@@H](Oc3c(-c4ccc(O)c(O)c4)oc4cc(O)cc(O)c4c3=O)[C@H](O)[C@@H](O)[C@@H]2O)[C@H](O)[C@H](O)[C@H]1O [Rutin]
inactive: Mel-DCC-11 0.977 | NHEM-hTERT 1.09 | Mel-DCC-11-R; vemurafenib co-treatment 0 µM 1.01 | Mel-DCC-11-R; vemurafenib co-treatment 8 µM 0.929

NC1CCCCC1N.O=C([O-])C(=O)[O-].[Pt+2] (stereo unspecified) [Oxaliplatin]
inactive: Mel-DCC-11 1.09 | NHEM-hTERT 1.05 | Mel-DCC-11-R; vemurafenib co-treatment 0 µM 1.01 | Mel-DCC-11-R; vemurafenib co-treatment 8 µM 1.12

CN(C)C(=O)COC(=O)Cc1ccc(OC(=O)c2ccc(N=C(N)N)cc2)cc1.CS(=O)(=O)O [Camostat mesilate]
inactive: Mel-DCC-11 1.03 | NHEM-hTERT 0.975 | Mel-DCC-11-R; vemurafenib co-treatment 0 µM 1.1 | Mel-DCC-11-R; vemurafenib co-treatment 8 µM 1.21

CCc1c2c(nc3ccc(OC(=O)N4CCC(N5CCCCC5)CC4)cc13)-c1cc3c(c(=O)n1C2)COC(=O)[C@]3(O)CC [Irinotecan]
inactive: Mel-DCC-11 0.988 | NHEM-hTERT 0.894 | Mel-DCC-11-R; vemurafenib co-treatment 0 µM 0.98
active: Mel-DCC-11-R; vemurafenib co-treatment 8 µM 0.694

Cc1ccc(=O)n(-c2ccccc2)c1 [Pirfenidone]
inactive: Mel-DCC-11 1.14 | NHEM-hTERT 1.02 | Mel-DCC-11-R; vemurafenib co-treatment 0 µM 1.03 | Mel-DCC-11-R; vemurafenib co-treatment 8 µM 1.1

C/C(=C\c1csc(C)n1)[C@@H]1C[C@@H]2O[C@]2(C)CCC[C@H](C)[C@H](O)[C@@H](C)C(=O)C(C)(C)[C@@H](O)CC(=O)N1 [Ixabepilone]
active: Mel-DCC-11 0.316 | Mel-DCC-11-R; vemurafenib co-treatment 0 µM 0.67 | Mel-DCC-11-R; vemurafenib co-treatment 8 µM 0.377
inactive: NHEM-hTERT 0.595

CNC(=O)c1ccc(N2C(=S)N(c3cnc(C#N)c(C(F)(F)F)c3)C(=O)C23CCC3)cc1F [Apalutamide]
inactive: Mel-DCC-11 1.18 | NHEM-hTERT 1.01 | Mel-DCC-11-R; vemurafenib co-treatment 0 µM 0.958 | Mel-DCC-11-R; vemurafenib co-treatment 8 µM 1.1

N#CC[C@@H](C1CCCC1)n1cc(-c2ncnc3[nH]ccc23)cn1 [S-Ruxolitinib]
inactive: Mel-DCC-11 1.16 | NHEM-hTERT 0.987 | Mel-DCC-11-R; vemurafenib co-treatment 0 µM 1.01 | Mel-DCC-11-R; vemurafenib co-treatment 8 µM 1.28

CC(C)Cn1cnc2c(N)nc3ccccc3c21 [Imiquimod]
inactive: Mel-DCC-11 0.985 | NHEM-hTERT 1.31 | Mel-DCC-11-R; vemurafenib co-treatment 0 µM 0.897 | Mel-DCC-11-R; vemurafenib co-treatment 8 µM 1.07

CCCCCCCCCCCCCCCC(=O)OC/C=C(C)/C=C/C=C(C)/C=C/C1=C(C)CCCC1(C)C [Retinol palmitate]
inactive: NHEM-hTERT 0.993

Nc1cccc2c1C(=O)N(C1CCC(=O)NC1=O)C2=O (stereo unspecified) [Pomalidomide]
inactive: Mel-DCC-11 1.03 | NHEM-hTERT 1.15 | Mel-DCC-11-R; vemurafenib co-treatment 0 µM 1 | Mel-DCC-11-R; vemurafenib co-treatment 8 µM 1.25

CN(Cc1cnc2nc(N)nc(N)c2n1)c1ccc(C(=O)N[C@@H](CCC(=O)O)C(=O)O)cc1 [Methotrexate]
inactive: Mel-DCC-11 1.04 | NHEM-hTERT 0.976 | Mel-DCC-11-R; vemurafenib co-treatment 0 µM 0.993 | Mel-DCC-11-R; vemurafenib co-treatment 8 µM 1.14

CS(=O)(=O)CCNCc1ccc(-c2ccc3ncnc(Nc4ccc(OCc5cccc(F)c5)c(Cl)c4)c3c2)o1 [Lapatinib]
inactive: Mel-DCC-11 1.22 | NHEM-hTERT 0.822 | Mel-DCC-11-R; vemurafenib co-treatment 0 µM 1.12 | Mel-DCC-11-R; vemurafenib co-treatment 8 µM 0.841

CCN(CC)CCNC(=O)c1c(C)[nH]c(/C=C2\C(=O)Nc3ccc(F)cc32)c1C [Sunitinib]
active: Mel-DCC-11-R; vemurafenib co-treatment 8 µM 0.564
inactive: Mel-DCC-11 0.532 | NHEM-hTERT 0.591 | Mel-DCC-11-R; vemurafenib co-treatment 0 µM 1.16

CC1(C)O[C@H]2CC(=O)OC[C@]23[C@H]2CC[C@@]4(C)[C@H](c5ccoc5)OC(=O)[C@H]5O[C@]54[C@]2(C)C(=O)C[C@@H]13 [Limonin]
inactive: Mel-DCC-11 1.1 | NHEM-hTERT 1.21 | Mel-DCC-11-R; vemurafenib co-treatment 0 µM 0.857 | Mel-DCC-11-R; vemurafenib co-treatment 8 µM 1.11

Cc1nc(Nc2ncc(C(=O)Nc3c(C)cccc3Cl)s2)cc(N2CCN(CCO)CC2)n1.O [Dasatinib monohydrate]
inactive: NHEM-hTERT 0.506

CS(=O)(=O)c1ccc(C2=C(c3ccccc3)C(=O)OC2)cc1 [Rofecoxib]
inactive: Mel-DCC-11 0.898 | NHEM-hTERT 0.925 | Mel-DCC-11-R; vemurafenib co-treatment 0 µM 0.862 | Mel-DCC-11-R; vemurafenib co-treatment 8 µM 0.825

O=c1[nH]c(=O)n([C@H]2C[C@H](O)[C@@H](CO)O2)cc1F [Floxuridine]
inactive: Mel-DCC-11 1.34 | NHEM-hTERT 1.11 | Mel-DCC-11-R; vemurafenib co-treatment 0 µM 1.24 | Mel-DCC-11-R; vemurafenib co-treatment 8 µM 1.07

CCc1cnn2c(NCc3ccc[n+]([O-])c3)cc(N3CCCC[C@H]3CCO)nc12 [Dinaciclib]
active: NHEM-hTERT 0.212

CCS(=O)(=O)N1CC(CC#N)(n2cc(-c3ncnc4[nH]ccc34)cn2)C1 [Baricitinib]
inactive: NHEM-hTERT 1.07

COc1cc2ncnc(Nc3ccc(F)c(Cl)c3)c2cc1NC(=O)/C=C/CN1CCCCC1 [Dacomitinib]
inactive: Mel-DCC-11 0.818 | NHEM-hTERT 1.03 | Mel-DCC-11-R; vemurafenib co-treatment 0 µM 1.07 | Mel-DCC-11-R; vemurafenib co-treatment 8 µM 0.911
